Screening data: PubChem, National Center for Advancing Translational Sciences (NCATS)
Only some compounds are listed: those with a hit (about 6.2% of all), similar ones and a draw of the others.
KB-V1 MDR tox = qHTS assay for MDR1-selective chemotherapeutics: Primary screen using the drug-selected MDR subline cells KB-V1 | KB-V1 MDR cells viability, CellTiter-Glo, 72 h | Potency, µM (series often up to 46.1 µM), usual class: cytotoxic | actives 3.4% (n = 400,000); also: nearly all actives have a fitted effect of over 60% in size
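Cells of the MDR subline KB-V1 are plated, dosed with compound at multiple concentrations, and incubated 72 h at 37 degrees C; CellTiter-Glo is then added and luminescence read after 10 min.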
KB-3-1 tox = qHTS assay for MDR1-selective chemotherapeutics: Primary screen using the parental adenocarcinoma cell KB-3-1. Potency, µM (titrated, usually from 46.1 µM), most hits filed as cytotoxic. KB-3-1 viability, CellTiter-Glo ATP luminescence, 72 h. actives 1.4% (n = 400,000); also: nearly all actives have a fitted effect of over 60% in size
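KB-3-1 parental drug-naive adenocarcinoma cells in DMEM/10% FBS, incubated 72 h at 37 C with pin-transferred compounds across a concentration series. Viability by CellTiter-Glo luminescence; concentration-response curves fitted after normalization.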
ATXN viability = Viability Counterscreen for Primary qHTS for Inhibitors of ATXN expression; S2 cells (HEK-293 line with an ATXN2-luciferase reporter) viability, CellTiter-Fluor protease fluorescence, 24 h; Potency, µM (top dose mostly 56.7 µM), most hits filed as cytotoxic; actives 0.49% (n = 400,000); also: nearly all actives have a fitted effect of over 40% in size
ATXN2 expr inh = Primary qHTS for Inhibitors of ATXN expression | HEK-293 ATXN2-luciferase reporter, luminescence, 24 h | Potency, µM (top dose mostly 57 µM), hits mostly inhibitors | actives 0.72% (n = 360,000); also: nearly all actives have a fitted effect of over 55% in size
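ATXN2-luciferase reporter cells (luciferase flanked by upstream and downstream ATXN2 gene portions) were treated 24 h at 37 °C with compounds at up to 57 uM. SteadyGlo luminescence gave expression; GF-AFC fluorescence gave viability.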
HT1080 IDH1KD tx = qHTS for induction of synthetic lethality in tumor cells producing 2HG: qHTS for the HT-1080-IDH1KD cell line; HT-1080 IDH1 knockdown viability, ATP luminescence, 48 h; Potency, µM (series often up to 46.1 µM), usual class: cytotoxic; actives 2% (n = 360,000); AID 686971, 2013
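Assay cells: HT-1080 with IDH1 knockdown, 750 per well, RPMI/5% FBS. Exposure: 48 h at 37 °C following 2 h pre-incubation. Read: CellTiter-Glo luminescence; fitted concentration-response, curve class assigned.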
HT1080-NT tox = qHTS for induction of synthetic lethality in tumor cells producing 2HG: qHTS for the HT-1080-NT fibrosarcoma cell line; HT-1080-NT fibrosarcoma viability, CellTiter-Glo ATP luminescence, 48 h; actives 1.6% (n = 360,000); Potency, µM (series often up to 46.1 µM), actives largely listed as cytotoxic; AID 686970, 2013;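 also: NT is the 2HG producing partner of a matched IDH1 knockdown line; nearly all actives have a fitted effect of over 55% in size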
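750 cells/well, RPMI + 5% FBS; 2 h settle, compound pin-transfer, 48 h at 37 degrees C. CellTiter-Glo 10 min RT, luminescence. Normalized to DMSO and media-only wells.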
Numbers stand for hits; – = inactive; ? = inconclusive; · = no result shown; [ ] = remark or other dose. Calls follow the shape of the dose curve; as a rule, active = well fitted curve in the direction sought with a large enough effect; inconclusive = small, poorly fitted or top-dose-only effect, or another doubt; inactive = no such curve, though single readings can be large; an effect the other way counts as inactive or inconclusive.

SMILES	KB-V1 MDR tox	KB-3-1 tox	ATXN viability	ATXN2 expr inh	HT1080 IDH1KD tx	HT1080-NT tox
CCOC(=O)COc1cccc2c(=O)n(CC(=O)NCc3ccc(F)cc3)ccc12	1.5µM	0.58µM	?	·	1µM	1.2µM
Cc1ccccc1-c1nc(CN2CCC(C(=O)NCCN3CCOCC3)CC2)c(C)o1	–	–	–	–	–	–
Cn1c(N2CCOCC2)nc2c1c(=O)n(Cc1ccc(Cl)cc1)c(=O)n2C	23.1µM	–	–	–	–	–
COc1cc(Cl)c(C)cc1NC(=O)CSc1nnc(-c2ccccn2)n1Cc1ccco1	2.3µM	–	–	–	–	–
CCn1c(Cc2cccc3ccccc23)nnc1SCC(=O)Nc1nccs1	18µM	–	–	–	–[9.24 µM]	–
N=c1sccn1CC(=O)N1N=C(c2ccc(Cl)cc2)CC1c1ccco1 (stereo not given)	?	–	–	–	?	33µM
Cc1ccc(C2=NN(C(=O)CCl)C(c3cccs3)C2)o1 (stereo not given)	?	?	·	7.5µM	2.3µM	4.6µM
CCc1nc(NCc2ccc3c(c2)OCO3)c2oc3ccccc3c2n1	16µM	?	–	–	–	–
COc1cc(CN2CCN(S(=O)(=O)c3ccccc3)CC2)cc(OC)c1OC	–	–	?	·	–	–
Cc1ccc(C)c(N(CC(=O)Nc2cc(Cl)ccc2Oc2ccccc2)S(C)(=O)=O)c1	21µM	?	–	–	–	–
FC(F)(F)c1cccc(N2CCN(C(=S)NC3CCCCC3)CC2)c1	20.6µM	?	?	?	?	–
CSc1ccc(CCNC(=O)c2ccc(-c3nc(COc4ccc(C)cc4)c(C)o3)cc2)cc1	–	–	–	–	·	·
CC(C)(C)C(=O)Nc1ccc2nc(SCC(=O)N3CCc4ccccc43)sc2c1	–	?	–	–	·	·
NC(=S)N/N=C/c1c(O)c(Br)cc2oc3c(c12)CCCC3	?	21µM	–	?	–	–
Cc1cc(C(=O)N/N=C/c2cccc([N+](=O)[O-])c2)c2ccccc2n1	–	–	–	–	–	–
Cc1nc(C)n(CC(=O)NCC2Cc3cc(-c4ccsc4)cc(Cl)c3O2)n1 (stereo not given)	·	·	–	·	·	·
O=C(C[n+]1ccccc1)NNc1ccccc1	–	6.5µM	?	?	4.6µM	2.6µM
Cc1ccc2cc(CN(Cc3ccc4c(c3)OCO4)Cc3nnnn3Cc3ccco3)c(=O)[nH]c2c1	–	?	?	–	–	–
